Growth data for eight compounds are collected here from PubChem BioAssay (NCI).

This is part of a sample that, as a whole, favours compounds with a hit. Of some 83,000 tested, about 20% had one in any assay.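 Plates (96-well) were seeded with cells, treated with compound at one concentration, and incubated for 48 hours before percent growth was determined.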 A number with no mark means an inactive call. Active and inactive are the calls of the source. The calls were made as follows: active = growth percent below 10; inactive = the rest.

Common to all, as to assay: NCI-60 one-dose screen, 48 h (100 = growth as untreated, 0 = no growth, -100 = all killed)
Assay [1] has as its system DU-145 prostate. As to conditions: 10 µM unless noted.
Assay [2] relates to K-562 leukemia. To be noted: 10 µM unless noted.
Assay [3] deals with MALME-3M melanoma. To be noted: 10 µM unless noted.
In assay [4] the test system is MDA-MB-231 breast. To be noted: 10 µM unless noted.
For assay [5], the system named is RXF 393 renal. To be noted: 10 µM unless noted.
Assay [6] has as its system SF-268 CNS. As to conditions: 10 µM unless noted.
For assay [7], the system named is SF-295 CNS. As to conditions: 10 µM unless noted.
Assay [8] deals with SF-539 CNS. As to conditions: 10 µM unless noted.
Assay [9] relates to UACC-257 melanoma. To be noted: 10 µM unless noted.
In assay [10] the test system is M14 melanoma. To be noted: 10 µM unless noted.
In assay [11] the test system is HCT-15 colon. As to conditions: 10 µM unless noted.
Assay [12] has as its system HT29 colon. To be noted: 10 µM unless noted.
In assay [13] the test system is SNB-75 CNS. To be noted: 10 µM unless noted.
Assay [14] has as its system SNB-19 CNS. As to conditions: 10 µM unless noted.
For assay [15], the system named is U251 CNS. To be noted: 10 µM unless noted.
Assay [16] relates to PC-3 prostate. As to conditions: 10 µM unless noted.
Assay [17] relates to SK-MEL-5 melanoma. To be noted: 10 µM unless noted.
Assay [18] concerns UACC-62 melanoma. As to conditions: 10 µM unless noted.
In assay [19] the test system is LOX IMVI melanoma. To be noted: 10 µM.
For assay [20], the system named is SK-MEL-28 melanoma. As to conditions: 10 µM unless noted.

For `COc1ccc2[nH]cc(-c3cc(N)n4nc(-c5cn(C)c6ccccc56)cc4n3)c2c1`, the growth in [1] was -64.7% (active); in assay [2], 4.69% (active); in assay [3], -75.5% (active); in assay [4], -44.8% (active); in [5], -83.9% (active); in assay [6], -11.7% (active). Further, the growth is -81% (active) in [7]; -82% (active) in [8]; -86.2% (active) in assay [9]; -91.1% (active) in [10]; -83.4% (active) in [11]; -73.7% (active) in assay [12]. The growth in [13] was -52.4% (active); in [14], -48.4% (active); in assay [15], -85.3% (active); in [16] it was -67.6% (active); in assay [17], -96.3% (active); in [18], -76.5% (active). Further, the growth in [19] is -67.9% (active); in assay [20], -92.9% (active).

As to `COc1ccc(Cc2nn(CC(=O)N/N=C/c3ccc(F)cc3)c(=O)c3c(C)noc23)cc1`, the growth in assay [1] was 40%; in [2], 70.1%; in assay [3], -0.917% (active); in [4], 31.3%; in assay [5], -26% (active); in [6], 46.7%. The growth in [7] is -19.3% (active); in assay [8], 57.1%; in [9], 54.3%; in assay [10], 50.8%; in [11], 67.2%; in assay [12], 74%. Also, the growth in assay [13] was -17.4% (active); in assay [14], 20.1%; in [15], 17.8%; in assay [16], 35.9%; in assay [17], 82.2%; in assay [18], 44.4%. Further, the values for the growth in [19] and in [20] were 29.5% and 35.9%, respectively.

For `CCN(CC)c1ccc(/C=N/Nc2nc(-c3ccc(C)cc3)cs2)c(O)c1`, the growth is 97.6% in [1]; 62.1% in [2]; 105% in assay [3]; 99.6% in assay [4]; 87.1% in assay [5]; 105% in assay [6]. Also, the growth was 93.6% in assay [7]; 106% in assay [8]; 95.2% in assay [9]; 99.7% in [10]; 67.2% in assay [11]; 83.5% in [12]. Moreover, the growth in [13] is 92.1%; in [14], 89.6%; in [15] it was 90%; in assay [16], 70.5%; in assay [17], 79.7%; in [18] it was 80.6%. Moreover, the figures for the growth in assay [19] and in [20] were 88.2% and 95%, respectively.

With `O=C(COc1ccc2c(c1)CCCC(=O)N2)NCc1ccccc1`, the growth in [1] was 113%; in [2] it was 43.4%; in assay [3], 95.6%; in [4], 82.4%; in assay [5], 93.2%; in assay [6], 97.5%. Besides, the growth in assay [7] was 90.8%; in assay [8] it was 87.3%; in assay [9], 98%; in [10], 83%; in assay [11], 42%; in [12] it was 103%. The growth in assay [13] was 92.9%; in [14], 89%; in assay [15], 90.6%; in [16] it was 94.9%; in assay [17], 82%; in assay [18], 86.5%. For the same compound, the figures for the growth in assay [19] and in [20] were 78.1% and 90.4%, respectively.

Regarding `C#CCOc1cc(N(CC)CC)ccc1C(C(=O)NC(C)(C)C)N(C(=O)C1CCc2cc(F)ccc2O1)c1ccc(Br)cc1` (centres undefined), the growth in assay [1] is 97.1%; in assay [2], 41.1%; in [3], 92.6%; in assay [4], 61.6%; in [5], 103%; in assay [6], 92.8%. The growth is 96.4% in assay [7]; 81.1% in [8]; 87.8% in [9]; 68.3% in assay [10]; 65.4% in assay [11]; 77.3% in assay [12]. The growth in assay [13] is 98.9%; in [14], 91.5%; in assay [15], 87.2%; in [16] it was 38.8%; in [17], 81%; in assay [18] it was 61%. The figures for the growth in [19] and in assay [20] were 35.9% and 80.2%, respectively.

Consider `COc1ccc(C(=O)/C=C/c2ccc(OC)c(OCc3ccccc3)c2)cc1OC`, for which the growth in assay [1] is 15.4%; in [2], 13.2%; in assay [3], 74.1%; in [4], 17.9%; in assay [5], -10.4% (active); in assay [6], 21.1%. Also, the growth in [7] is 69%; in assay [8] it was -27.2% (active); in assay [9], 42.7%; in assay [10], 34.6%; in [11] it was 1.81% (active); in assay [12] it was 5.47% (active). Also, the growth in assay [13] is 39.7%; in assay [14], 17.3%; in assay [15] it was 7.69% (active); in [16], 25.1%; in [17], 31.9%; in assay [18] it was 14.8%. For the same compound, the growth in assay [19] is -26% (active); in assay [20] it was 39.8%.

Take `Cc1cccc(Nc2nc3ccccc3nc2/C=C/c2ccc(F)cc2)c1`: the growth in [1] is 101%; in [2], 86.5%; in assay [3], 109%; in assay [4], 97.1%; in assay [5], 98%; in assay [6], 91%. In addition, the growth was 107% in [7]; 102% in assay [8]; 94.5% in [9]; 93.3% in [10]; 95.6% in [11]; 86.4% in assay [12]. In addition, the growth in assay [13] is 91.9%; in [14], 92.8%; in assay [15], 94%; in assay [16], 89.1%; in assay [17] it was 88%; in assay [18], 74.7%. Also, in assay [19], the growth is 101%.

In the case of `C#C[C@]1(O)CC[C@H]2[C@@H]3CC=C4c5sc(-c6ccc(O)c(O)c6)nc5CC[C@]4(C)[C@H]3CC[C@@]21C`, the growth was -49.4% (active) in [1]; -51.3% (active) in assay [2]; -84% (active) in assay [3]; -77.8% (active) in assay [4]; -90.2% (active) in assay [5]; -76.7% (active) in assay [6]. Also, the growth in assay [7] is -94.2% (active); in assay [8], -93.2% (active); in assay [9], -81.7% (active); in assay [10], -87.7% (active); in [11] it was -82.2% (active); in assay [12], -80.2% (active). Also, the growth in assay [13] was -81.4% (active); in [14], -89.4% (active); in assay [15], -94.3% (active); in assay [16] it was -58.9% (active); in assay [17] it was -98.4% (active); in assay [18], -74.7% (active). Also, the growth in assay [19] is -92.9% (active); in assay [20] it was -80.3% (active).
